Experimental data from the supplement of paper PMC10981050.
Where a name gives a salt, the structure may show the parent alone.

Tested on: MARIMO
Assay: cell viability relative to vehicle control; higher = less cytotoxic
Details: 10 µM; SRSF2 genotype: SRSF2 wt/wt
Outline: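 Mutant clones made by CRISPR editing and their isogenic wild-type counterparts, from four leukaemia lines, were exposed to a single 10 µM dose of each library compound for 48 h. The supernatant was then removed and CellTiter-Glo luminescence was read. Viability was reported as percent of the on-plate vehicle control.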

SMILES | cell viability
COc1cc(C=O)c([N+](=O)[O-])cc1OC | 92.6%
CCOc1ccccc1OCCN[C@H](C)Cc1ccc(OC)c(S(N)(=O)=O)c1 [Tamsulosin hydrochloride] | 107%
O=C1CC(=O)c2c(Cl)c(Cl)c(Cl)c(Cl)c21 | 96.6%
CO/N=C(\C(=O)N[C@@H]1C(=O)N2C(C(=O)O)=C(CSC(=O)c3ccco3)CS[C@H]12)c1csc(N)n1 [Ceftiofur hydrochloride] | 93.9%
CC1=CC(=O)CC(C)(C)C1=O [Ketoisophorone] | 110%
CO[C@@]12[C@H](COC(N)=O)C3=C(C(=O)C(C)=C(N)C3=O)N1C[C@@H]1N[C@@H]12 [Mitomycin C] | 2.95%
O=c1cc(-c2ccc(O)c(O)c2)oc2cc(O)cc(O)c12 [Luteolin] | 82.6%
Cc1cc(C2CCCCC2)n(O)c(=O)c1 [Ciclopirox ethanolamine] | 26.4%
N[C@@H]1CN(c2c(F)cc3c(=O)c(C(=O)O)cn([C@@H]4C[C@@H]4F)c3c2Cl)CC12CC2 [Sitafloxacin hydrate] | 105%
COCCCN1CCC(NC(=O)c2cc(Cl)c(N)c3c2OCC3)CC1 [Prucalopride] | 91.6%
COc1cc2nc(N3CCCC3)nc(NCCCCCN3CCCC3)c2cc1OC | 3.33%
O=C(O)c1ccc2c(c1)C(=O)c1ccccc1C2=O [Anthraquinone-2-carboxylic Acid] | 92%
C[C@@H]1O[C@@H]1P(=O)(O)O [fosfomycin tromethamine] | 114%
CCCCCCCCCC[C@H](C(=O)O)[C@]1(C(=O)O)CCC(=O)O1 [Spiculisporic Acid] | 107%
CC1(C)CCC2(C(=O)O)C(O)CC3(C)C(=CCC4C5(C)CC(O)C(O)C(C)(CO)C5CCC43C)C2C1 (stereo not given) [Polygalacic acid] | 98.5%
C[C@H]1[C@H](NC(=O)/C(=N\OC(C)(C)C(=O)O)c2csc(N)n2)C(=O)N1S(=O)(=O)O [Aztreonam (Azactam, Cayston)] | 112%
C#C[C@]1(O)CC[C@H]2[C@@H]3CCc4cc(O)ccc4[C@H]3CC[C@@]21C [Ethinyl Estradiol] | 70%
CC(C)COc1ccc(CNC(=O)N(Cc2ccc(F)cc2)C2CCN(C)CC2)cc1 [Pimavanserin] | 4.09%
Oc1cc(O)c2c(c1)OC(c1ccc(O)c(O)c1)C(O)C2 (single isomer, unassigned; (+)) [(+)-Catechin hydrate] | 103%
Cc1ccc([C@@H]2O[C@H](CO)[C@@H](O)[C@H](O)[C@H]2O)cc1Cc1ccc(-c2ccc(F)cc2)s1 [Canagliflozin] | 90.3%

SMILES | cell viability
Nc1ncnc2c1c(-c1cnc3[nH]ccc3c1)nn2C1CCCC1 | 26.9%
COc1ccc(-c2oc3c(CC=C(C)C)c(O)cc(O)c3c(=O)c2O[C@@H]2O[C@@H](C)[C@H](O)[C@@H](O)[C@H]2O)cc1 [Baohuoside I] | 107%
OC1CCC(Oc2cccc3cnc(Nc4ccc5nc[nH]c5c4)nc23)CC1 (stereo not given) | 4.14%
CC(C)(C)c1[nH]cnc1/C=c1\[nH]c(=O)/c(=C/c2ccccc2)[nH]c1=O [NPI-2358 (Plinabulin)] | 11%
CN(C)C(=O)c1ccc(S(=O)(=O)c2ccc(NC(=O)C(C)(O)C(F)(F)F)c(Cl)c2)cc1 (stereo not given) | 58%
CN(C)C(=O)COC(=O)Cc1ccc(OC(=O)c2ccc(NC(=N)N)cc2)cc1 [Camostat Mesilate (FOY-305)] | 98.4%
C[C@@H]1COC(Nc2ccc3ncnc(Nc4ccc(OCc5nccs5)c(Cl)c4)c3c2)=N1 [Varlitinib] | 109%
CCOC(=O)[C@H](CCc1ccccc1)N[C@H]1CS[C@H](c2cccs2)CN(CC(=O)O)C1=O [Temocapril HCl] | 113%
Nc1ccn([C@H]2CC[C@@H](CO)O2)c(=O)n1 [Zalcitabine] | 112%
OCCOCCN1CCN(Cc2cccc(Oc3ccccc3)c2)CC1 | 99.3%
CC(C)[C@H]1CC[C@H](C(=O)N[C@H](Cc2ccccc2)C(=O)O)CC1 [Nateglinide (Starlix)] | 101%
Nc1ccc(O)c(C(=O)O)c1 [Mesalamine (Lialda)] | 94.7%
NCCCCCN [Cadaverine] | 101%
CN[C@@H](C)C(=O)N[C@H](C(=O)N1CCC[C@H]1c1nc(C(=O)c2ccc(F)cc2)cs1)C1CCCCC1 | 82.2%
Nc1[nH]c(=O)ncc1Br [5-Bromocytosine] | 103%
COc1nc(C)cnc1NS(=O)(=O)c1cccnc1-c1ccc(-c2nnco2)cc1 [Zibotentan (ZD4054)] | 97.6%
CC(=CCNc1ncnc2nc[nH]c12)CO [Trans-Zeatin] | 108%
CCCCCCCCOc1ccccc1C(=O)Nc1ccc(C(=O)OCC[N+](C)(CC)CC)cc1 [Otilonium Bromide] | 84.5%
CCCCCCCC/C=C\CCCCCCCCCCCC(=O)O [Erucic acid] | 107%
C=C1C(=O)[C@]23[C@H](O)[C@H]1CC[C@H]2[C@@]12CO[C@]3(O)[C@@H](O)[C@@H]1C(C)(C)CC[C@@H]2O [Oridonin (Isodonol)] | 30.1%
